HCMV antiviral = qHTS Assay for inhibitors of the human cytomegalovirus (HCMV); HFF cells, HCMV-luciferase reporter, 72 h; hits give low values; activity change, negative = inhibition, % at 57.5 µM; 410,000 tested, 4.5% active; AID 1259415, 2018; in the data active = activity change below about -60%; inconclusive = no clear call, values can overlap the other calls; inactive = above about -39%
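Two-dose cell screen: HFF monolayers treated with compounds and infected with luciferase-expressing HCMV at 1 PFU/cell, 72 h at 37C, then lysed for luciferase measurement.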
Lassa entry inh = qHTS for Inhibitors of binding or entry into cells for Lassa Virus | Lassa virus pseudotype entry inhibition, cell reporter | Potency, µM (series often up to 37.9 µM), actives largely listed as inhibitors | 300,000 tested, 1.2% active; calls by dose curve; tested in HEK293 cells; also: nearly all actives have a fitted effect of over 50% in size
FMDV antiviral = High Throughput Screening for Foot and Mouth Disease Virus Antivirals | FMDV antiviral cell-based qHTS | Potency, µM (doses to about 57.9 µM), usual class: inhibitors | 410,000 tested, 1.2% active | AID 1159524, 2015; calls by dose curve; tested in HEK293T cells; also: read-out not given here; nearly all actives have a fitted effect of over 45% in size
Marburg entry inh = qHTS for inhibitors of binding or entry into cells for Marburg Virus | Marburg virus pseudotyped entry inhibition, cell reporter | Potency, µM (top dose mostly 37.8 µM), hits mostly inhibitors | 300,000 tested, 1.8% active; calls by dose curve; tested in HEK293 cells
VACV Venus inh = qHTS for Stage-Specific Inhibitors of Vaccinia Orthopoxvirus: Venus Reporter Primary qHTS; Vaccinia virus Venus reporter expression, fluorescence; 330,000 tested, 0.46% active; Potency, µM (doses to about 36.5 µM), actives largely listed as inhibitors; calls by dose curve; tested in A549 cells; also: nearly all actives have a fitted effect of over 30% in size
VACV mCherry inh = qHTS for Stage-Specific Inhibitors of Vaccinia Orthopoxvirus: mCherry Reporter Primary qHTS | Potency, µM (doses to about 36.5 µM), actives largely listed as inhibitors | 310,000 tested, 0.63% active | AID 720579, 2013 | Vaccinia virus mCherry reporter infection, fluorescence; calls by dose curve; tested in A549 cells; also: nearly all actives have a fitted effect of over 35% in size
Hits are given with their value; . = inactive; ? = inconclusive; / = not tested or not shown; ! = not confirmed by another sample; [ ] = another dose, or the depositor's remark. An excerpt weighted towards active compounds, which were near 6.5% of everything screened.

SMILES	HCMV antiviral	Lassa entry inh	FMDV antiviral	Marburg entry inh	VACV Venus inh	VACV mCherry inh
Cc1cccc(NC(=O)Nc2nnc(N(C)Cc3ccccc3)s2)c1	.	.	.	.	.	.
O=C(CSc1ncnc2[nH]ncc12)Nc1nc(-c2ccc(F)c(F)c2)cs1	-90	?	14µM	?	/	/
O=C(CN1CCN(C(=O)CNC(=O)c2ccc(-c3ccccc3)cc2)CC1)Nc1ccccc1Cl	?	/	28µM	/	?	?
CCOc1cc(N)c(Cl)cc1C(=O)NCC1CN(Cc2ccc(F)cc2)CCO1 (centres undefined)	-66!	/	.	/	.	.
CC(C)S(=O)(=O)c1oc(-c2ccc(F)cc2)nc1S(=O)(=O)c1ccccc1	-97	?	16µM	?	.[7.34 µM]	.[7.34 µM]
COc1ccc(-c2nc3ccc(C)cn3c2NCc2ccccc2)cc1SC1CCCCC1	/	/	20µM	/	?	.
COc1ccc(NC(C)=O)cc1S(=O)(=O)NCc1ccc2c(c1)OCO2	-88	/	.	/	.	.
COc1cc(/C=C(\C#N)C(=O)N2CCOCC2)cc(Br)c1O	.	.	.	?	/	/
Cn1nc(CC(=O)Nc2cccc3ncccc23)c2ccccc2c1=O	-67	?	?	?	?	?
CCOC(=O)c1ccc(N2C(=O)c3n[nH]c(-c4cccs4)c3C2c2cccc(O)c2)cc1 (centres undefined)	.	?	35µM	?	.	.
COc1ccc(-c2nc3c(-c4ccccc4)cnn3cc2C)cc1F	.	.	.	?	.	.
CCC(=O)Nc1ccc(N2CCCCC2)c(C(=O)Nc2ccc(OC)cc2)c1	-81	.	.	?	.	?
CCc1nonc1NC(=O)c1oc2ccccc2c1C	.	.	.	.	.	.
CSc1ccc2c(c1)N(CCC1CCCCN1C)c1ccccc1S2 (centres undefined)	?	5.2µM	.	10µM	?	.
C=CCn1c(O)c(C(CC)=NCc2cc(OC)cc(OC)c2)c(=O)[nH]c1=O	.	5.8µM	.	?	?	?
Fc1ccc(Nc2nc3nonc3nc2Nc2cccc(C(F)(F)F)c2)cc1	-101	?	?	2.2µM	?	?
COc1ccc(NC(=O)CC2C(=O)N(c3ccc(C)cc3)C(=O)N2Cc2ccc3c(c2)OCO3)cc1 (centres undefined)	.	?	.	.	.	.
CC(=O)Nc1cccc(-c2ccnc3c2CC(C)(C(=O)NCC2CC2)O3)c1 (centres undefined)	.	/	.	/	.	?
C=CCN=C1N[C@@H](c2ccccc2)[C@H](C(=O)OC)[C@@H](C)N1CC	/	/	/	.	/	/
O=C(COC(=O)c1ccccc1O)Nc1cccc2ccccc12	.	/	.	/	/	/
COc1c(-c2coc3cc4c(cc3c2=O)CC(OC(C)=O)C(C)(C)O4)ccc2c1C=CC(C)(C)O2 (centres undefined)	/	/	?	/	.	.
CCOc1ccc(Nc2ccnc3cc(Cl)ccc23)cc1	-62	/	.	/	/	/
Cn1c(-c2ccccc2)cnc1SCC(=O)N1CCCCC1	.	3.5µM	16µM	?	.	/
Cc1nc(SCCC(=O)O)c2cc(-c3ccccc3)sc2n1	.	?	?	4µM	.	.
Cn1cc(Cc2ccc(C(=O)NC34CC5CC(CC(C5)C3)C4)cn2)c2ccccc21	.	/	/	/	/	/
SMILES	HCMV antiviral	Lassa entry inh	FMDV antiviral	Marburg entry inh	VACV Venus inh	VACV mCherry inh
Cc1cccc(S(=O)(=O)NC(=O)C2(C)CCN2C(=O)CCC2CCCC2)c1 (centres undefined)	.	/	.	/	.	.
CCc1ccc2c(Cl)c(C(=O)N/N=C/c3c[nH]c4ccccc34)sc2c1	.	10µM	.	?	?	/
COc1ccc(CCn2c(C)cc3c(c2=O)[C@H](c2ccc4c(c2)OCO4)C(C#N)=C(N)O3)cc1OC	/	/	/	.	/	/
CN(C)CC1CCC/C(=C\c2ccc(OC(=O)/C=C/c3ccccc3)cc2)C1=O (centres undefined)	.	.	40µM	.	.	.
COCCCNCCCOc1ccc(Cl)cc1Br	.	.	.	16.4µM	/	/
CN(Cc1ccc(Cl)s1)C(=O)CCl	.	11.2µM	11.2µM	?	.	.
COc1ccc(CNC(=O)C(=O)NCC(c2cccnc2)N2CCN(c3ccccc3F)CC2)cc1 (centres undefined)	-70	.	.	/	?	?
CC(C)Cc1nc2cc(NS(=O)(=O)N(C)C)cc(C(=O)N3CCc4sccc4C3)c2n1C	/	/	.	/	.	.
COc1cccc(C(=O)Oc2c(CN3CCOCC3)cc(Cl)c3cccnc23)c1	-78.3	?	?	8.2µM	/	/
CC(C)(C)OC(=O)N1CCC(CC2CC(c3cccc(Br)c3)=NO2)(C(=O)NCC2CCCCC2)CC1 (centres undefined)	.	/	.	/	?	.
Cc1ccc(-c2nn(-c3ccccc3)cc2/C=N/NC(=O)c2ccc(Br)o2)cc1	.	.	28.2µM	?	.	/
COc1ccccc1C=CC(=O)C=Cc1ccccc1OC	-99.9	4.47µM	?	?	?	?
Cc1cccc(N=N/C(=C\O)C(=O)c2ccc(Br)cc2)c1	-77	5.6µM	.	7.9µM	.	.
CCNC(=O)c1sc2ncnc(NCCCN3CCOCC3)c2c1C	/	/	.	/	.	.
O=C1/C(=C/c2ccc(F)cc2)SC(=S)N1CC(=O)N1CCCCC1c1cccnc1 (centres undefined)	-83	/	.	/	/	/
Cc1c(C(=O)NCCN2CCOCC2)cnn1-c1nccc(-c2cc3ccccc3o2)n1	/	/	.	/	.	.
CCC1CN(C(=O)Nc2ccc(C(=O)O)cc2)c2cc(Cl)ccc2O1 (centres undefined)	.	.	.	.	.	.
COc1ccc(CCNC(=O)c2c(O)nc3c(C)cccn3c2=O)cc1	.	/	.	.	.	.
CCn1c(SCC(=O)N(C)CC(=O)Nc2ccc(OC)cc2)nnc1-c1ccco1	.	?	.	.	.	.
Oc1ccc(CNc2ccccc2F)c2cccnc12	-89	?	.	?	10µM	10µM
COc1cccc(NC(=O)c2cc(Cl)nnc2Cl)c1	.	?	.	?	?	6.31µM
COc1ccc(CCN=C(N)C(C)c2ccccc2)cc1OC (centres undefined)	.	.	.	.	.	.
CC(=O)Nc1ccc(/C=C/c2nc3ccccc3s2)cc1	/	/	/	/	.	.
O=C1OC(c2cccc(Cl)c2)N=C2C1C=NN2c1ccccc1 (centres undefined)	/	/	/	.	/	/
Cc1nc(-c2ccc(F)cc2)c(CC(=O)N(C)CC(=O)Nc2ccc(F)cc2)s1	.	.	.	.	.	.
OC1(c2ccc3c(c2)CN(Cc2nccs2)CCO3)CCN(c2ccccc2F)CC1	/	/	.	/	.	.
CCCCCCCCCCCCCCCC[n+]1ccc(C)cc1	/	/	/	/	28.2µM	?
